Data taken from PubChem BioAssay (Tox21).
Results filed as inconclusive are left out. Activity calls are given as the source filed them. Unless noted, calls come from the whole dose curve; as a rule, active = well fitted curve in the direction sought with a large enough effect in the repeat runs; inconclusive = weak or mixed curves; inactive = no such curve, though single readings can be large; an effect the other way counts as inactive or inconclusive.

Tests used:
[1] = biological target: Retinoic acid receptor RXR-alpha (Homo sapiens) (UniProt P19793); assay: qHTS assay to identify small molecule agonists of the RXR signaling pathway (AID 1159527; calls by dose curve; note: nearly all actives have a fitted effect of over 35% in size)
How it was run: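 GeneBLAzer RXR-alpha-UAS-bla HEK 293T cells in 2% charcoal-stripped FBS medium were exposed to compounds for 16 hr at 37 C in agonist mode. Beta-lactamase reporter read as 460/530 nm FRET ratio after 2 hr substrate loading.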

[2] = qHTS assay to identify small molecule agonists of the RXR signaling pathway - cell viability counter screen (AID 1159529); note: series mostly up to about 77 µM; nearly all actives have a fitted effect of over 50% in size
How it was run: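 RXR-alpha-UAS-bla HEK 293T cells in medium with 2% charcoal-stripped FBS were pre-incubated 5 hr, then compound-treated 16 hr at 37 C. Viability was read by CellTiter-Glo luminescence in the same wells as the beta-lactamase assay, with tetraoctyl ammonium bromide as positive control.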

[3] = qHTS assay to identify small molecule antagonists of the retinoid acid receptor (RAR) signaling pathway - cell viability counter screen (AID 1159551); note: nearly all actives have a fitted effect of over 35% in size
How it was run: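 Retinol-stimulated (1 uM final) C3RL4 cells, compound 6 h, 37 C; readout CellTiter-Glo luminescence (ATP) after 30 min RT incubation.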

[4] = qHTS assay to identify small molecule antagonists of the retinoic acid receptor (RAR) signaling pathway (AID 1159552; note: nearly all actives have a fitted effect of over 50% in size)
How it was run: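 Retinol signaling pathway inhibitors screened in C3RL4 RARE-luciferase reporter cells seeded overnight at 37 C, then compounds added with 1 uM (final) retinol as pathway substrate. After 6 hr at 37 C, luciferase luminescence read after 30 min at room temperature.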

[5] = qHTS assay to identify small molecule agonists of the retinoic acid receptor (RAR) signaling pathway (AID 1159553)
How it was run: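 Reporter readout comes from luciferase under RARE control in C3RL4 cells; compound exposure lasts 6 hr at 37 C in 5% CO2, and luminescence is recorded following a 30 min room-temperature incubation with reagent.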

[6] = qHTS assay to identify small molecule antagonists of the estrogen related receptor (ERR) signaling pathway from Tox21 library - cell viability counter screen (AID 1224834); note: nearly all actives have a fitted effect of over 30% in size
How it was run: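 After 17.5 h of compound exposure at 37 C, ERR cells are incubated with CellTiter-Fluor for 30 min and fluorescence intensity serves as the viability measure.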

[7] = biological target: Luciferin 4-monooxygenase (Photinus pyralis) (UniProt P08659); assay: qHTS assay to identify small molecule inhibitors of firefly luciferase (AID 1224835); note: series mostly up to about 120 µM; nearly all actives have a fitted effect of over 25% in size
How it was run: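 Inhibition of purified Photinus luciferase is measured by luminescence. Substrate levels (D-luciferin, ATP) sit at their KM values. Each compound is tested in a concentration series.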

[8] = qHTS assay to identify small molecule agonists of the constitutive androstane receptor (CAR) signaling pathway - cell viability counter screen (AID 1224836); note: series mostly up to about 92 µM; nearly all actives have a fitted effect of over 45% in size
How it was run: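 HepG2 cells stably carrying hCAR and a CYP2B6-2.2kb reporter; 15-concentration compounds plus PK11195 (final 0.75 uM), 23 hr at 37 C/5% CO2. Viability read by CellTiter-Fluor fluorescence.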

[9] = qHTS assay to identify small molecule antagonists of the constitutive androstane receptor (CAR) signaling pathway - cell viability counter screen (AID 1224837); note: series mostly up to about 92 µM; nearly all actives have a fitted effect of over 45% in size
How it was run: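 Counter screen run in HepG2-CYP2B6-hCAR cells: 4 hr settle, compound titration (15 concentrations) with 50 nM CITCO, 23 hr at 37 C/5% CO2, CellTiter-Fluor fluorescence.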

[10] = biological target: Nuclear receptor subfamily 1 group I member 3 (Homo sapiens) (UniProt Q14994); assay: qHTS assay to identify small molecule antagonists of the constitutive androstane receptor (CAR) signaling pathway (AID 1224838);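 note: HepG2 cells stably expressing hCAR with CYP2B6 luciferase reporter stimulated by CITCO; nearly all actives have a fitted effect of over 40% in size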
How it was run: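 Cell line: HepG2 double-stable for hCAR and CYP2B6-2.2kb reporter. Agonist: CITCO, 50 nM final. Compounds: 15 concentrations, 24 h, 37 C. Detection: ONE-Glo luminescence.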

[11] = biological target: Nuclear receptor subfamily 1 group I member 3 (Homo sapiens) (UniProt Q14994); assay: qHTS assay to identify small molecule agonists of the constitutive androstane receptor (CAR) signaling pathway (AID 1224839);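 note: HepG2 cells stably carrying human CAR and a CYP2B6 luciferase reporter; series mostly up to about 92 µM; nearly all actives have a fitted effect of over 15% in size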
How it was run: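 HepG2 cells stably co-transfected with hCAR and a CYP2B6-2.2kb luciferase reporter; compounds at 15 concentrations with 0.75 uM PK11195 present. After 24 hr at 37 C, luciferase read by ONE-Glo luminescence.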

[12] = qHTS assay to identify small molecule antagonists of the estrogen related receptor signaling pathway with the pleiotropic PPARgamma coactivator (PGC) from Tox21 10K library - cell viability counter screen (AID 1224840; active = well fitted cell-killing curve with a large enough effect in the repeat runs, not every such curve was filed as active; note: nearly all actives have a fitted effect of over 40% in size)
How it was run: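 Following seeding of 2,000 PGC/ERR cells/well and 6 hours' incubation, test compounds were delivered in DMSO. The plates then sat 17.5 hours at 37 C before a fluorogenic live-cell protease reagent (CellTiter-Fluor) was read after 30 min.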

[13] = biological target: Thyrotropin receptor (Homo sapiens) (UniProt P16473); assay: qHTS assay to identify small molecule agonists of the thyroid stimulating hormone receptor (TSHR) signaling pathway (AID 1224843; calls by dose curve; note: nearly all actives have a fitted effect of over 45% in size)
How it was run: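 Screening of the Tox21 10K collection used HEK293 cells engineered with TSHR at 800 cells per well. After a 30-min room-temperature compound exposure, HTRF cAMP reagents were added and fluorescence recorded 1 h later.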

[14] = qHTS assay to identify small molecule agonists of the hypoxia (HIF-1) signaling pathway - cell viability counter screen (AID 1224844; calls by dose curve; note: nearly all actives have a fitted effect of over 50% in size)
How it was run: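 Cells (HRE-bla ME-180, 2,000 per well) sat 5 hrs at 37C, got compound for 17 hrs, were read for CCF4-AM FRET, and were finally lysed with CellTiter-Glo for a 30 min room-temperature luminescence read.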

[15] = qHTS assay to identify small molecule agonists of the hypoxia (HIF-1) signaling pathway (AID 1224846; active = well fitted activation curve with a large enough effect in the signal ratio in the repeat runs, not every such curve was filed as active; the % refers to the signal ratio)
How it was run: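 A low-serum medium (0.5% dialyzed FBS) holding 2,000 HRE-bla ME-180 cells per well is preincubated for 5 hrs, dosed with compounds by pintool, and kept a further 17 hrs at 37C, 5% CO2 before CCF4-AM FRET detection of beta-lactamase.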

[16] = qHTS assay to identify small molecule agonists of H2AX - cell viability counter screen (AID 1224847; calls by dose curve;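 note: wild-type CHO-K1 cells; top concentration of the series differs between compounds; nearly all actives have a fitted effect of over 30% in size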)
How it was run: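 CHO-K1 cells plated overnight at 37C, then exposed 3 h at 37C to compounds at 15 concentrations (0.76% DMSO final). Viability by CellTiter-Glo luminescence after 30 min at room temperature.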

[17] = qHTS assay to identify small molecule agonists of H2AX (AID 1224845; active = well fitted activation curve with a large enough effect in the signal ratio in the repeat runs, not every such curve was filed as active; the % refers to the signal ratio)
How it was run: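 Phospho-H2AX Ser139 measured by HTRF (ex 320 nm; em 665 and 620 nm) after 24 hr antibody incubation. Compounds, 15 concentrations, 0.76% DMSO, were applied to CHO-K1 cells for 3hr at 37C before lysis.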

[18] = qHTS assay to identify small molecule antagonists of the estrogen related receptor signaling pathway with the pleiotropic PPARgamma coactivator (PGC) from Tox21 10K library (AID 1224841; call rule not given here; note: series mostly up to about 92 µM; actives are mostly falling curves and most rising ones were filed inactive; nearly all actives have a fitted effect of over 50% in size)
How it was run: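 qHTS antagonist format: PGC/ERR cells, 2k/well, compound in DMSO by pin transfer after 6 h attachment, 18 h treatment at 37 C, One-Glo luminescence read at 30 min.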

[19] = qHTS assay to identify small molecule agonists of the estrogen related receptor signaling pathway with the pleiotropic PPARgamma coactivator (PGC) from Tox21 10K library (AID 1224842); note: nearly all actives have a fitted effect of over 15% in size
How it was run: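 Luminescence from One-Glo (30 min, room temperature) measured after PGC/ERR cells had 18 h at 37 C with pinned compound (23 nL in DMSO). Cells had been seeded at 2,000 per well and pre-incubated 6 h.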

[20] = qHTS assay to identify small molecule antagonists of the estrogen related receptor (ERR) signaling pathway from Tox21 library (AID 1224848); note: nearly all actives have a fitted effect of over 50% in size
How it was run: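 Antagonist-mode screen of the Tox21 10K library in an NTP-provided ERR reporter cell line; 18 h compound exposure at 37 C, luminescence measured with ONE-Glo.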

Measured: Potency

Chain of Retinoic acid receptor RXR-alpha (Homo sapiens) (P19793 whole entry, looked up): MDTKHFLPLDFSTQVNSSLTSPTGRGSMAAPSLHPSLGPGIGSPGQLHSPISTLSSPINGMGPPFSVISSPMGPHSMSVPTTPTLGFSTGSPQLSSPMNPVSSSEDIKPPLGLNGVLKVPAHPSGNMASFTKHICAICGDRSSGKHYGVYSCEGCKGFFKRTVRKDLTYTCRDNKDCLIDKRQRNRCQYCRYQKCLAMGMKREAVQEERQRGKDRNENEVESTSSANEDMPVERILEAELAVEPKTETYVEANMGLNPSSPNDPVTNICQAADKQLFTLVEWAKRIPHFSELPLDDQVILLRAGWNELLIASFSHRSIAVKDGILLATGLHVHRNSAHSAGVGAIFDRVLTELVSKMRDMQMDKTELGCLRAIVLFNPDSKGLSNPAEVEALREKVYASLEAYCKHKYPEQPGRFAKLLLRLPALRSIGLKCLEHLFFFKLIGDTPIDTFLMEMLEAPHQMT
Chain of Thyrotropin receptor (Homo sapiens) (P16473 whole entry, looked up): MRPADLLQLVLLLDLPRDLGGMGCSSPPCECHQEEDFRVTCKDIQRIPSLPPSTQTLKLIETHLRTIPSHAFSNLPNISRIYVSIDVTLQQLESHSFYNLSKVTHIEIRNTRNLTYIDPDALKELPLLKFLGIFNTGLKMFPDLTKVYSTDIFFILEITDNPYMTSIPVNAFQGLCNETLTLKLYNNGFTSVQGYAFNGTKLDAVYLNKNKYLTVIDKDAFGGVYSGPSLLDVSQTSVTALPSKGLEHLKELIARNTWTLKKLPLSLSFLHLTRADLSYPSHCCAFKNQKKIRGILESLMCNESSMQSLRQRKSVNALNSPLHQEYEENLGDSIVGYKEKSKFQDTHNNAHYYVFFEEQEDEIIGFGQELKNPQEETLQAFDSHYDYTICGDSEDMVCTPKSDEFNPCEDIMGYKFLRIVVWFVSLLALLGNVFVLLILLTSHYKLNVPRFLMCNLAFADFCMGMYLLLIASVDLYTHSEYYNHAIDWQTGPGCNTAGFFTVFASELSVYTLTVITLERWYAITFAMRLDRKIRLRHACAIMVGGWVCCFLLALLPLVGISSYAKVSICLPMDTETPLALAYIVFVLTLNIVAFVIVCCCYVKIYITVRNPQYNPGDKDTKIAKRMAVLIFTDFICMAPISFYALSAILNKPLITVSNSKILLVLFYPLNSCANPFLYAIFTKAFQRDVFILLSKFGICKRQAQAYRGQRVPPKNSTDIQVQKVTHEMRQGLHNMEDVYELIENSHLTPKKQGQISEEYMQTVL
Chain of Nuclear receptor subfamily 1 group I member 3 (Homo sapiens) (Q14994 whole entry, looked up): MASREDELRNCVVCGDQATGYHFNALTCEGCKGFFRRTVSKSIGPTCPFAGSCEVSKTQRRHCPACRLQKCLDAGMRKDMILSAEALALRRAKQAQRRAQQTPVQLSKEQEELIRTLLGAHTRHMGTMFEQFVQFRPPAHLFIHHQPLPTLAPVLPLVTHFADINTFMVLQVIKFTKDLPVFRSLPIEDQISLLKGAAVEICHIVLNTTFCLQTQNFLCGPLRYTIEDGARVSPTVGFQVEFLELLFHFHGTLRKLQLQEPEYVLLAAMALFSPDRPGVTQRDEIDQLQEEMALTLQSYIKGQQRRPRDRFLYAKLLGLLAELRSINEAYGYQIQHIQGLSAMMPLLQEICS
Chain of Luciferin 4-monooxygenase (Photinus pyralis) (P08659 whole entry, looked up): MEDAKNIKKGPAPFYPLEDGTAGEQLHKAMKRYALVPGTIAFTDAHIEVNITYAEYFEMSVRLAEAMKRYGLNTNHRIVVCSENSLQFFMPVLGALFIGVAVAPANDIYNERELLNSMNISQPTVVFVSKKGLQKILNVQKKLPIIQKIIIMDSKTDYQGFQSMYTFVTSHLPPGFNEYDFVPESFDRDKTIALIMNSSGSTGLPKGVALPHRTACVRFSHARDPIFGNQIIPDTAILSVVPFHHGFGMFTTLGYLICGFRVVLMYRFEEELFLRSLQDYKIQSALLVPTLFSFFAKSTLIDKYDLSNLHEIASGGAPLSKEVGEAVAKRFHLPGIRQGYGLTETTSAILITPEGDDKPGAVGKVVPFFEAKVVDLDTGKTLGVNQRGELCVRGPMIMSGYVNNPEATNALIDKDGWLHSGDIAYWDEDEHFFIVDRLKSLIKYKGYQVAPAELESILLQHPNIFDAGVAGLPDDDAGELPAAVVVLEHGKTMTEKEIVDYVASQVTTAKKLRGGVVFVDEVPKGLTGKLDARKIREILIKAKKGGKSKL

CC1(C)O[C@H]2CC(=O)OC[C@]23[C@H]2CC[C@@]4(C)[C@H](c5ccoc5)OC(=O)[C@H]5O[C@]54[C@]2(C)C(=O)C[C@@H]13
not listed: [17] | [18] | [19] | [20]
inactive: all other assays above

Cc1c(N)cccc1Cl
not listed: [10] | [18] | [19] | [20]
inactive: all other assays above

O=C(O)c1cc2ccccc2nc1C(=O)O
not listed: [10] | [16] | [17] | [18] | [19] | [20]
inactive: all other assays above

CCOc1ccccc1OCC1CNCCO1 (stereo unspecified)
not listed: [10] | [18] | [19] | [20]
inactive: all other assays above

CC(=O)OC1CCCCC1C(C)(C)C (stereo unspecified)
not listed: [17] | [18] | [19] | [20]
inactive: all other assays above

CN(C)C(C)(C)CO
not listed: [17] | [18] | [19] | [20]
inactive: all other assays above

Cc1ccnc(N)c1
not listed: [17] | [18] | [19] | [20]
inactive: all other assays above

O=C(NCN1CCOCC1)c1cnccn1
not listed: [13] | [18] | [19] | [20]
inactive: all other assays above

Cc1c(C(=O)c2c[nH]n(C)c2=O)ccc(S(C)(=O)=O)c1C1=NOCC1
not listed: [13] | [18] | [19] | [20]
inactive: all other assays above

Cn1nnc2c(C(N)=O)ncn2c1=O
not listed: [10] | [13] | [15] | [17]
inactive: all other assays above

CC(=O)c1cc(C)oc1C
not listed: [13] | [16] | [18] | [19] | [20]
inactive: all other assays above

CCCCOCC(C)O (stereo unspecified)
not listed: [17] | [18] | [19] | [20]
inactive: all other assays above

Cc1ncc([N+](=O)[O-])n1CC(C)O (stereo unspecified)
not listed: [13] | [18] | [19] | [20]
inactive: all other assays above

CC(=O)O[C@H]1C[C@@H]2CC[C@@]1(C)C2(C)C
not listed: [17] | [18] | [19] | [20]
inactive: all other assays above

COc1cc2c(cc1OC)CN(C(=O)[C@H](C)N[C@@H](CCc1ccccc1)C(=O)O)[C@H](C(=O)O)C2
not listed: [10] | [17] | [18] | [19] | [20]
inactive: all other assays above

O=C1CCCCO1
not listed: [17] | [18] | [19] | [20]
inactive: all other assays above

[O-][n+]1cccc(/C(Cl)=N/OC[C@@H](O)CN2CCCCC2)c1
not listed: [13] | [16] | [18] | [19] | [20]
inactive: all other assays above

CCCC(=O)Nc1ccc(OCC(O)CNC(C)C)c(C(C)=O)c1 (stereo unspecified)
not listed: [10] | [15] | [16] | [18] | [19] | [20]
inactive: all other assays above
